TR SRC2 fluor cs – alters Texas Red total fluorescence, flagging assay interference; TRb/SRC2 Texas Red total fluorescence interference; Potency, µM (highest dose often 106 µM), inactives show at the highest dose fluorescence change, negative = quenching; actives 0.29% (n = 280,000); active means well fitted curve in either direction with a large enough effect
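Human TRβ ligand-binding domain (0.6 uM) and Texas Red SRC2 peptide (20 nM) in Tris buffer with 1 uM T3 and 5% DMSO were incubated with pinned compound for 5 hr at ambient temperature. Total fluorescence was computed as S + 2P (555/632 nm).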
APE1 inh – blocks human APE1 abasic DNA cleavage | AID 2517 | Potency, µM (highest dose often 65.8 µM), for inactives: top-dose activity change, negative = inhibition, most hits filed as inhibitors | actives 0.35% (n = 350,000) | recombinant APE1, TAMRA/BHQ-2 abasic DNA cleavage fluorescence;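 further: plate controls were vehicle for no effect and reference inhibitor for full effect; nearly all actives have a fitted effect of over 55% in size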
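Step 1: APE1 (0.75 nM) with compound, 15 min RT. Step 2: add 50 nM fluorophore/quencher THF duplex. Step 3: three fluorescence reads 60 s apart (525/598 nm); read 3 minus read 1 = reaction progress.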
TRb SRC2 PPI – TRbeta-SRC2 interaction inhibition; AID 1469; TRbeta-SRC2 peptide binding, fluorescence polarization; receptor liganded with 1 µM T3; actives 0.065% (n = 280,000); Potency, µM (titrated, usually from 106 µM), without a hit: at the highest dose activity change, negative = inhibition, actives largely listed as inhibitors;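 further: plate controls were bound peptide for no effect and peptide without receptor for full effect; nearly all actives have a fitted effect of over 50% in size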
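Polarization signal, normalized between peptide-alone and full complex controls, measured compound effects on T3-liganded human TRb LBD (0.6 uM) binding 20 nM Texas Red SRC2 peptide after 5 hr.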
WRN inhibitor – inhibitors of human WRN helicase | WRN helicase unwinding, fluorescent forked duplex, kinetic | Q14191 | Potency, µM (series often up to 114 µM), for inactives: at the highest dose activity change, negative = inhibition, actives largely listed as inhibitors | actives 0.46% (n = 360,000); further: nearly all actives have a fitted effect of over 55% in size
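WRN at 20 nM final preincubated with compound 15 min at room temperature; reaction started with 100 nM fluorophore/quencher forked duplex oligonucleotide and 2 mM ATP final. Unwinding followed kinetically by red fluorescence (ex 525, em 598 nm).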
BLM helicase inh – Bloom syndrome helicase (human) inhibition; P54132; recombinant BLM DNA unwinding, fluorescence dequenching; Potency, µM (top dose mostly 56.1 µM), without a hit: at the highest dose activity change, negative = inhibition, most hits filed as inhibitors; actives 0.2% (n = 350,000);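 further: plate controls were vehicle for no effect and no enzyme for full effect; nearly all actives have a fitted effect of over 35% in size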
RECQ1 helicase – inhibitors of human RECQ1 DNA helicase | RECQ1 DNA unwinding, red fluorescence kinetic read | Potency, µM (titrated, usually from 57.3 µM), for the others: top-dose activity, negative = inhibition, most hits filed as inhibitors | actives 0.54% (n = 240,000);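 further: plate controls were vehicle for no effect and no enzyme for full effect; nearly all actives have a fitted effect of over 30% in size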
Target sequence (P46063 whole entry, looked up): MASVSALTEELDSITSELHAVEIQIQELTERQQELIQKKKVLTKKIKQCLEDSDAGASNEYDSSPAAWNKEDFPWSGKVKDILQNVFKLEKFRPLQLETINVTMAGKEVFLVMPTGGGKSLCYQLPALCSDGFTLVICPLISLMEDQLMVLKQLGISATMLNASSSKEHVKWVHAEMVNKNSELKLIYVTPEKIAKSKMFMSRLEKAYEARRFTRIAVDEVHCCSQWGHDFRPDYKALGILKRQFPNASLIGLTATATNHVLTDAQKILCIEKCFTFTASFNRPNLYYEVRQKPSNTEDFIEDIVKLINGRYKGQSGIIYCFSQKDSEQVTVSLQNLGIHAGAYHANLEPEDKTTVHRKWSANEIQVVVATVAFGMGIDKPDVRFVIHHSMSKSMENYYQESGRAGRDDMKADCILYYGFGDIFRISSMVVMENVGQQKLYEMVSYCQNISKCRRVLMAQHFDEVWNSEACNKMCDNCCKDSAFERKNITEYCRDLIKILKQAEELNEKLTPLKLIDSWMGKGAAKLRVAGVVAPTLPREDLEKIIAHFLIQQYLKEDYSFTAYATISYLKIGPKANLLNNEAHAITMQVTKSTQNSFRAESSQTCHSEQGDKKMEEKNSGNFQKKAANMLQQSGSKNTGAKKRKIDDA
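RECQ1T1 50 nM; forked duplex (20 bp + 30-nt ss tails) 200 nM, ATP 2 mM final; pH 8.0, 2 mM MgCl2, 2.5 ug/ml poly(dI-dC); 15 min compound preincubation; discontinuous kinetic read over 2 h at RT.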
Active calls of the source: *; i = inactive; ? = inconclusive; . = no result shown; [ ] = another dose, or the depositor's remark. Hits are enriched below; roughly 0.91% of the tested compounds scored in any of these assays. Unless noted, the call rests on the fitted dose curve; in most records, active means well fitted curve in the direction sought with a large enough effect; inconclusive means small, poorly fitted or top-dose-only effect, or another doubt; inactive means no such curve, though single readings can be large; an effect the other way counts as inactive or inconclusive. Unless noted, on the % scale 0 is the no-effect control and ±100 the full control effect; potency means the concentration at half of the fitted maximal effect.

SMILES | TR SRC2 fluor cs | APE1 inh | TRb SRC2 PPI | WRN inhibitor | BLM helicase inh | RECQ1 helicase
CSc1ncc(Cl)c(C(=O)Nc2c(C(=O)c3ccc(C)cc3)oc3ccccc23)n1 | -27% | . | 4% | . | 5% | .
Cc1noc(C)c1C(=O)Nc1ccccc1N1CCCC1 | . | 13% | . | 2% | . | .
COc1ccc(/C=N/NC(=O)Cn2cnc3c2c(=O)n(C)c(=O)n3C)c(OC)c1OC | 2% | 2% | 2% | 2% | -1% | -6%
CC(C(c1ccc2c(c1)OCO2)c1c(N)n(C)c(=O)n(C)c1=O)[N+](=O)[O-] (stereo unspecified) | . | . | . | 2% | . | .
Cc1ccc(S(=O)(=O)c2ncccc2[N+](=O)[O-])cc1 | . | -12% | . | 50µM* | -1% | .
CC1CCC2(CC1)NC(=O)N(NC(=O)c1ccc(OC(C)C)cc1)C2=O (stereo unspecified) | . | 14% | . | 1% | . | .
CN(C(=O)COC(=O)c1c2c(nc3ccccc13)CCCC2)c1c(N)n(Cc2ccccc2)c(=O)[nH]c1=O | . | 16% | . | -5% | . | .
C=CCN(CC=C)C(=S)Nc1ccc2nsnc2c1 | 0% | -12% | -9% | 21% | 3.5µM* | -4%
Cc1ccc(OC(C)C(=O)NCC2(N3CCOCC3)CCCCC2)cc1C (stereo unspecified) | -1% | . | 1% | . | 2% | .
CC(=O)c1c(C)c([N+](=O)[O-])c(C(C)(C)C)c([N+](=O)[O-])c1C | -2%[201 µM] | . | 10%[201 µM] | . | . | .
Cc1nc(SCC(=O)c2ccccc2)c(C#N)c(-c2ccco2)c1C(=O)NCc1ccco1 | 2% | -6% | 0% | ? | 25µM* | i
Cc1ccccc1C1=C/C(=C(\SS/C(C(=O)c2ccc(OCC(=O)O)c(Cl)c2Cl)=C2\C=C(c3ccccc3C)SS2)C(=O)c2ccc(OCC(=O)O)c(Cl)c2Cl)SS1 | . | . | . | 22µM* | . | .
CCCn1nnnc1SCC(=O)N1C(C)CCCC1C (stereo unspecified) | . | -14% | . | -35% | -4% | .
COC(=O)/C=C/c1cc(O)ccc1O | -4% | -5% | 8% | . | . | i
O=C1OC2(c3cc(I)c(O)c(I)c3Oc3c2cc(I)c(O)c3I)c2c(Cl)c(Cl)c(Cl)c(Cl)c21 | 7.1µM*[fluorescent] | 13µM* | 25µM* | . | 13µM* | 10µM*
O=C1C=CC(=O)N1CCCCCCCCCCN1C(=O)C=CC1=O | . | . | . | 3.2µM* | . | .
CO[C@H]1C[C@H](O[C@H]2[C@H](C)[C@@H](O[C@@H]3O[C@H](C)C[C@H](N(C)C)[C@H]3OC(C)=O)[C@@H](C)C[C@]3(CO3)C(=O)[C@H](C)[C@@H](OC(C)=O)[C@@H](C)[C@@H](C)OC(=O)[C@@H]2C)O[C@@H](C)[C@@H]1OC(C)=O | . | 2%[21 µM] | . | . | . | .
O=C(CSc1nc2sc3c(c2c(=O)n1-c1ccccc1)CCCC3)N/N=C/c1ccccc1C(=O)O | . | 11µM* | . | 0% | ? | .
CC1CCN(S(=O)(=O)c2ccc3c(c2)CCN3C(=O)Nc2ccc(Br)cc2)CC1 | -1% | . | 5% | . | -1% | .
